Measurements from PubChem BioAssay (NCI).
About 83,000 compounds went through this panel and 20% of them were active in at least one assay; those are over-represented in the sample as a whole.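 In brief: 96-well plates, 48 h treatment, single concentration, percent growth endpoint.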 Activity calls are given as the source filed them. Rule for the calls: active = growth percent below 10; inactive = the rest.

Columns and labels:
Assay in all cases: NCI-60 one-dose screen, 48 h (100 = growth as untreated, 0 = no growth, -100 = all killed)
Details in all cases: 10 µM unless noted
SK-MEL-2 melanoma = system: SK-MEL-2 melanoma
EKVX NSCLC = system: EKVX NSCLC
SN12C renal = system: SN12C renal
UO-31 renal = system: UO-31 renal
TK-10 renal = system: TK-10 renal
ACHN renal = system: ACHN renal
CAKI-1 renal = system: CAKI-1 renal
A498 renal = system: A498 renal
CCRF-CEM leukemia = system: CCRF-CEM leukemia
MOLT-4 leukemia = system: MOLT-4 leukemia

Measured: growth

CC(C)N1CCN(c2ccc(OC[C@H]3CO[C@](Cn4cncn4)(c4ccc(Cl)cc4Cl)O3)cc2)CC1
inactive: SK-MEL-2 melanoma 95% | EKVX NSCLC 91.4% | SN12C renal 81.2% | UO-31 renal 98.7% | TK-10 renal 91.5% | ACHN renal 102% | CAKI-1 renal 79.3% | A498 renal 76.7% | CCRF-CEM leukemia 82.6% | MOLT-4 leukemia 86.2%

CCCCc1ccc(NC(=O)C(F)(F)F)cc1
inactive: SK-MEL-2 melanoma 99% | EKVX NSCLC 120% | SN12C renal 98.3% | UO-31 renal 83.8% | TK-10 renal 95.4% | ACHN renal 102% | CAKI-1 renal 105% | A498 renal 84.1% | MOLT-4 leukemia 74.9%

NC1=NC(c2ccccc2OS(=O)(=O)c2ccc(Br)cc2)n2c(nc3ccccc32)N1 (configuration not stated)
inactive: SK-MEL-2 melanoma 101% | EKVX NSCLC 99.1% | SN12C renal 87.7% | UO-31 renal 73.5% | TK-10 renal 99% | ACHN renal 94.5% | CAKI-1 renal 104% | A498 renal 101% | MOLT-4 leukemia 79.3%

O=c1c2cc(F)ccc2oc2c(NCCNCCO)nc3ccccc3c12
inactive: SK-MEL-2 melanoma 84.7% | EKVX NSCLC 50.9% | SN12C renal 37.7% | UO-31 renal 37.1% | TK-10 renal 71.3% | ACHN renal 19.1% | CAKI-1 renal 30.2% | CCRF-CEM leukemia 30.9%
active: MOLT-4 leukemia -0.96%

FC(F)(F)Oc1ccc2c(c1)C[C@H]1C[C@@H](c3ccoc3)N2O1
inactive: SK-MEL-2 melanoma 118% | EKVX NSCLC 93.9% | SN12C renal 110% | UO-31 renal 100% | TK-10 renal 97.4% | ACHN renal 94% | CAKI-1 renal 82.6% | A498 renal 93.2% | MOLT-4 leukemia 96.4%

Cc1cc(NS(=O)(=O)c2ccc(NC(=O)COc3ccc(-c4cc5ccccc5[nH]4)cc3)cc2)no1
active: MOLT-4 leukemia -2.31%
inactive: SK-MEL-2 melanoma 27.3% | EKVX NSCLC 54.4% | SN12C renal 39.2% | UO-31 renal 26.4% | TK-10 renal 52.6% | ACHN renal 21.7% | CAKI-1 renal 57.5% | A498 renal 42.9%

Cc1ccc(N(CSc2ccc(Cl)cc2)CSc2ccc(Cl)cc2)cc1
active: A498 renal -22.4% | CCRF-CEM leukemia -7.51% | MOLT-4 leukemia -16.3%
inactive: SK-MEL-2 melanoma 86.2% | EKVX NSCLC 17.4% | SN12C renal 30.3% | UO-31 renal 22.1% | TK-10 renal 92.2% | ACHN renal 66.6% | CAKI-1 renal 28.8%

O=C(COc1cccc(/C=C2\COc3ccccc3C2=O)c1)c1ccccc1
active: CCRF-CEM leukemia -32.7% | MOLT-4 leukemia -21.9%
inactive: SK-MEL-2 melanoma 70.7% | EKVX NSCLC 84% | SN12C renal 84.9% | UO-31 renal 75.1% | TK-10 renal 92.2% | ACHN renal 86.8% | CAKI-1 renal 53.2% | A498 renal 86.9%

Nc1nc(N)c(C=Nc2ccc(Br)cc2)c(Nc2ccc(Br)cc2)n1
inactive: SK-MEL-2 melanoma 108% | EKVX NSCLC 86.4% | SN12C renal 99.2% | UO-31 renal 75.2% | TK-10 renal 127% | ACHN renal 73.3% | CAKI-1 renal 69.2% | A498 renal 83.1% | CCRF-CEM leukemia 81.1% | MOLT-4 leukemia 64.7%

O=C1C(Cl)=C(NCCCN2CCOCC2)C(=O)c2ccccc21
inactive: SK-MEL-2 melanoma 104% | EKVX NSCLC 112% | SN12C renal 82.8% | UO-31 renal 61% | TK-10 renal 131% | ACHN renal 108% | CAKI-1 renal 102% | A498 renal 110% | CCRF-CEM leukemia 90.9% | MOLT-4 leukemia 88.4%

CCCN(CCC)c1ccc(/C=C/c2ccc3cc(OCC)ccc3n2)cc1
inactive: SK-MEL-2 melanoma 88.2% | EKVX NSCLC 86.3% | SN12C renal 90.7% | UO-31 renal 71.8% | TK-10 renal 116% | ACHN renal 92.4% | CAKI-1 renal 85.1% | A498 renal 64.6% | CCRF-CEM leukemia 63.4% | MOLT-4 leukemia 53%

COC(=O)C1C2CC3c4[nH]c5cc(OC)ccc5c4CCN3CC2CC(OC2CCCCO2)C1OC (configuration not stated)
inactive: SK-MEL-2 melanoma 106% | EKVX NSCLC 101% | SN12C renal 108% | UO-31 renal 92.8% | TK-10 renal 104% | ACHN renal 99.6% | CAKI-1 renal 83.2% | A498 renal 82.8% | CCRF-CEM leukemia 89.2% | MOLT-4 leukemia 99.2%

COc1cc2oc(-c3ccc(O)cc3)cc(=O)c2c(O)c1I
inactive: SK-MEL-2 melanoma 103% | EKVX NSCLC 87.8% | SN12C renal 100% | UO-31 renal 93% | TK-10 renal 109% | ACHN renal 98.7% | CAKI-1 renal 96.6% | CCRF-CEM leukemia 94.9% | MOLT-4 leukemia 111%

C=C[C@H]1C[C@@H]2C[C@@H]3[C@H]4C/C=C\C(=O)NCCCC5NC(=O)C(=C(O)/C=C/[C@@H]4CC(=O)[C@H]3[C@@H]2[C@H]1C)C5=O (some centres not stated)
inactive: EKVX NSCLC 61.6% | CAKI-1 renal 29%
active: SK-MEL-2 melanoma -54% | SN12C renal -60.7% | UO-31 renal -87.4% | TK-10 renal -94.5% | ACHN renal -93.3% | A498 renal -93.5% | MOLT-4 leukemia -68.9%

CCCCc1ccc(C(O)(CCN2CC3CCC(CC3)C2)c2ccccc2)cc1 (configuration not stated)
inactive: SK-MEL-2 melanoma 98% | EKVX NSCLC 87.4% | SN12C renal 95.7% | UO-31 renal 65.3% | TK-10 renal 104% | ACHN renal 94.5% | CAKI-1 renal 92.6% | A498 renal 77% | MOLT-4 leukemia 80.9%

O=c1onc(-c2ccccc2)c2ccccc12
inactive: SK-MEL-2 melanoma 118% | EKVX NSCLC 121% | SN12C renal 101% | UO-31 renal 97.8% | TK-10 renal 114% | ACHN renal 112% | CAKI-1 renal 98.5% | A498 renal 83.1% | MOLT-4 leukemia 98.9%

COc1ccc(S(=O)(=O)c2ccc(C(N)=O)cc2)cc1NC(=O)c1[nH]c(C)c2c1CCCCC2=O
inactive: SK-MEL-2 melanoma 74.1% | EKVX NSCLC 75% | SN12C renal 76.7% | UO-31 renal 78.5% | TK-10 renal 81.1% | ACHN renal 101% | CAKI-1 renal 93.4% | A498 renal 11.1% | CCRF-CEM leukemia 56.6% | MOLT-4 leukemia 49.4%

COC(=O)[C@@]12CC[C@@H](C)[C@]3(C[C@@H](c4ccoc4)OC3=O)[C@H]1CC[C@@H]1O[C@@]12C
inactive: SK-MEL-2 melanoma 96.9% | EKVX NSCLC 94.8% | SN12C renal 98.8% | UO-31 renal 78.9% | TK-10 renal 103% | ACHN renal 105% | CAKI-1 renal 94.4% | MOLT-4 leukemia 110%

O=c1[nH]c(=S)c2c(n1CCCO)CCC2
inactive: SK-MEL-2 melanoma 99.8% | EKVX NSCLC 91.2% | SN12C renal 99.7% | UO-31 renal 89.9% | TK-10 renal 102% | ACHN renal 103% | CAKI-1 renal 93.2% | MOLT-4 leukemia 104%

COc1ccc(OC2=CC(=O)c3ccc(C)nc3C2=O)cc1
inactive: SK-MEL-2 melanoma 99.5% | EKVX NSCLC 96.5% | SN12C renal 88.3% | UO-31 renal 92.3% | TK-10 renal 112% | ACHN renal 51.4% | CAKI-1 renal 82.5% | CCRF-CEM leukemia 18.5% | MOLT-4 leukemia 66.5%

O=C(N/N=C(\CS(=O)(=O)c1ccccc1)c1cc2ccccc2oc1=O)c1ccccc1
inactive: SK-MEL-2 melanoma 115% | EKVX NSCLC 101% | SN12C renal 101% | UO-31 renal 94% | TK-10 renal 119% | ACHN renal 101% | CAKI-1 renal 96.4% | CCRF-CEM leukemia 106% | MOLT-4 leukemia 115%

COC(=O)c1c2c(c(C)[n+]([O-])c1C)C(=O)C=C(NCc1ccc(F)cc1)C2=O
inactive: TK-10 renal 13.6%
active: SK-MEL-2 melanoma -31.3% | EKVX NSCLC -57% | SN12C renal -88.8% | UO-31 renal -21% | ACHN renal -45.2% | CAKI-1 renal -0.887% | CCRF-CEM leukemia 4.77% | MOLT-4 leukemia -35.2%

COc1cccc(C2C3=C(COC3=O)N(CCO)c3cc4c(cc32)CCC4)c1 (configuration not stated)
inactive: SK-MEL-2 melanoma 36.8% | EKVX NSCLC 27.9% | SN12C renal 19.5% | UO-31 renal 42.3% | TK-10 renal 53.8% | ACHN renal 35.5% | CCRF-CEM leukemia 20.9% | MOLT-4 leukemia 24.3%
active: A498 renal -19.8%

COc1cc(OCc2cccc(-c3ccc(C(O)c4nccs4)cc3)c2C)cc(OC)c1C=O (configuration not stated)
active: CAKI-1 renal 2.55%
inactive: SK-MEL-2 melanoma 60.4% | EKVX NSCLC 43% | SN12C renal 61.8% | UO-31 renal 22.9% | TK-10 renal 27.7% | ACHN renal 25.2% | CCRF-CEM leukemia 37.2% | MOLT-4 leukemia 21.2%

O=C(NC1CC1)c1cc2n(n1)CC(c1ccccc1)N2 (configuration not stated)
inactive: SK-MEL-2 melanoma 99.9% | EKVX NSCLC 83.7% | SN12C renal 102% | UO-31 renal 95.8% | TK-10 renal 102% | ACHN renal 106% | CAKI-1 renal 91.4% | CCRF-CEM leukemia 108% | MOLT-4 leukemia 109%

NC(=O)c1nc2c([nH]c1=O)CCCC2
inactive: SK-MEL-2 melanoma 106% | EKVX NSCLC 114% | SN12C renal 107% | UO-31 renal 83.5% | TK-10 renal 102% | ACHN renal 106% | A498 renal 99.4% | CCRF-CEM leukemia 94.4% | MOLT-4 leukemia 97.3%

O=C1CCC(N2Cc3c(C#CCCCNC(=O)c4cc5c(o4)C(=O)c4ccccc4C5=O)cccc3C2=O)C(=O)N1 (configuration not stated)
inactive: EKVX NSCLC 64.4% | UO-31 renal 86.4% | TK-10 renal 101% | ACHN renal 71.7% | CAKI-1 renal 78.7% | CCRF-CEM leukemia 12.3%
active: SK-MEL-2 melanoma -26.6% | SN12C renal -92.2% | MOLT-4 leukemia 8.52%

COc1cc(C2CC(=O)Nc3c2ccc2ccccc32)cc(Br)c1OC (configuration not stated)
active: SK-MEL-2 melanoma 8.51% | A498 renal 7.93%
inactive: EKVX NSCLC 38.9% | SN12C renal 50.2% | UO-31 renal 27.2% | TK-10 renal 34.4% | ACHN renal 45.9% | MOLT-4 leukemia 10.6%
